FBW7 act = human FBW7 E3 ligase activation, primary screen; AlphaScreen FBW7–phospho-cyclin E peptide binding, activator screen; normalized activity (activation), % at 26.1 µM; 650,000 compounds, 0.13% hits; in the data active = normalized activity above about 1.9%;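 note: purified mutant Fbw7 with reduced substrate affinity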
GPR151 ag = activates the human receptor GPR151; AID 1508602; Q8TDV0; 650,000 compounds, 1% hits; PathHunter beta-arrestin GPR151 cells, luminescence; activation, % at 11.2 µM; in the data active = activation above about 4.9%;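 note: 0% = median of compound wells and 100% = cells with positive control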
TEAD-YAP block = TEAD-YAP interaction inhibition | inhibition, % at 9.12 µM | 640,000 compounds, 1.4% hits | AID 1259422 | HEK-TIYL cells, TEAD-Gal4/YAP UAS-luciferase luminescence; in the data active = inhibition above about 32%;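 note: 0% = median of test compound wells and 100% = reference inhibitor wells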
MITF primary = blocks human microphthalmia-associated transcription factor; AlphaScreen MITF homodimerization, bead proximity signal; inhibition, % at 2.6 µM; 650,000 compounds, 0.91% hits; AID 1259374; in the data active = inhibition above about 50%;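 note: 0% = vehicle wells with protein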
Target sequence (O75030 whole entry, looked up): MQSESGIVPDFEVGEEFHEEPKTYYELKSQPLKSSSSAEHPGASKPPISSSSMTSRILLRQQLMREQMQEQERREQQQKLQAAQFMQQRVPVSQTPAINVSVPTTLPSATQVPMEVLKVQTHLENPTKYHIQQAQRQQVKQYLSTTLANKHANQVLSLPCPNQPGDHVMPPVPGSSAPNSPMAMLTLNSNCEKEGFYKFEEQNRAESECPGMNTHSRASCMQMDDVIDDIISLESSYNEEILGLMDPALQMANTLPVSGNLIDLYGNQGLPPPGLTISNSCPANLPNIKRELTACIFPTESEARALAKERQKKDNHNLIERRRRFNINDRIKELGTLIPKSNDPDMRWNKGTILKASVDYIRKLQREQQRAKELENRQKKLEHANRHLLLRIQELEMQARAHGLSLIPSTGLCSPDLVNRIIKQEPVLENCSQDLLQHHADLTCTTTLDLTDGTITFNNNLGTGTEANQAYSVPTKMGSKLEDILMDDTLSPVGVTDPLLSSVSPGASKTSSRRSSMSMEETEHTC
Active calls of the source: *. Hits are enriched below; roughly 3.5% of the tested compounds scored in any of these assays.

SMILES	FBW7 act	GPR151 ag	TEAD-YAP block	MITF primary
COc1ccc(COC(=O)c2c(SC)nsc2SC)cc1	-0.3	-1.9	37.9*	1.3
O=C(c1cccnc1)C1CCCN(c2nc3nonc3nc2N2CCCC2)C1 (stereo unspecified)	-0.2	1.1	4.7	1.6
COC(=O)C1CCN(C(=O)/C(=C\c2ccccc2)c2ccccc2)CC1	-0.1	0.9	-0.5	-1.6
Cc1ccc(/C=C2\SC(=S)N(/N=C/c3ccc(C)o3)C2=O)o1	-0.9	0.3	7.0	54.3*
Clc1ccccc1CN1c2ccccc2N(Cc2ccccc2Cl)C1c1ccccc1Cl	0.6	1.0	81.1*	6.3
CC1CCCN(c2cc(NCC(=O)O)c3c4c(onc24)-c2ccccc2C3=O)C1 (stereo unspecified)	-0.6	-1.5	67.4*	58.8*
Nn1c(SCC(=O)Nc2ccc(OCc3ccccc3)cc2)nnc1-c1ccccc1	0.0	0.9	-8.5	-2.0
C=CCn1c(SCC(=O)OCC)nc2sc3c(c2c1=O)CCC(C(C)(C)C)C3 (stereo unspecified)	0.2	-0.4	37.5*	2.0
COc1cccc(/C=C2\Oc3ccc(O)cc3C2=O)c1O	0.0	-7.8	96.7*	3.4
CCc1nnc2n1N(C(C)=O)C(c1ccc(Cl)cc1)=C(C(C)=O)S2	-0.1	0.3	18.7	1.8
Cc1ccc(S(=O)Cc2ccc(C(=O)N3CCN(c4ccccc4)CC3)o2)cc1 (stereo unspecified)	0.1	0.4	49.7*	2.5
COc1ccc(-c2cc(C(=O)Nc3cccc(O)c3)no2)cc1	0.0	-5.3	90.3*	0.7
c1ccc(Nc2nc(NCc3nc4ccccc4[nH]3)c3ncn(-c4ccsc4)c3n2)nc1	0.1	1.3	78.2*	10.9
COc1ccc(CCNc2ccnc(Nc3nc4ccccc4n3C)n2)cc1	0.0	1.9	4.2	-0.2
O=c1cc2oc3cc(O)c(O)cc3c(-c3cccc(Cl)c3Cl)c-2cc1O	-0.1	-1.1	11.4	102.4*
COc1ccc(C2(CC(=O)N3CCSCC3)CC(=O)N(C)C2=O)cc1 (stereo unspecified)	-0.1	-1.5	-64.8	-8.6
CCCCC(=O)Nc1c2c(nn1-c1ccccc1C)CSC2	0.4	-0.1	3.3	11.7
O=C(Nc1ccc(O)c(-c2nc3ccccc3s2)c1)c1ccc(Cl)cc1	0.2	0.1	3.2	8.4
Cc1ccc(/C=C2/SC(=S)N(CO)C2=O)o1	-1.3	-0.7	11.3	85.0*
COc1ccc(C(=O)/C=C/c2ccc([N+](=O)[O-])cc2)c(OC)c1	0.0	-0.2	2.7	-2.7
COc1ccc(OC)c(CNc2ncc(-c3cccc(Br)c3)n2C)c1	-0.3	-0.2	43.0*	24.6
CCc1ccc(C2=CC(c3cc(OC)ccc3OC)n3ncnc3N2)cc1 (stereo unspecified)	0.0	-0.3	51.3*	4.2
COc1ccc(C)cc1Nc1cnn(C23CC4CC(CC(C4)C2)C3)c(=O)c1Cl	-0.5	1.7	10.2	4.2
O=C(COc1ccc(Cl)cc1Cl)NCCCCO	-0.2	1.2	-37.0	1.2
NC(=O)c1ccccc1Nc1cc(NC(=O)Cc2ccc(CN3CCOCC3)cc2)ncc1Cl	-0.2	0.2	99.3*	4.2
SMILES	FBW7 act	GPR151 ag	TEAD-YAP block	MITF primary
CC(C)Oc1ccc(C(=O)Nc2c3c(nn2-c2ccc(Cl)cc2)CSC3)cc1	0.0	1.2	-4.8	1.2
N#CCC(=O)N/N=C/c1cn(CC(=O)Nc2ccc(F)cc2)c2ccccc12	0.0	1.7	10.8	1.0
c1ccc(-n2cnc3c(NCc4nc5ccccc5[nH]4)nc(Nc4ccccn4)nc32)cc1	-0.2	-1.3	53.4*	-2.6
Cc1ccc(N(CC(=O)NCc2ccccc2)C(=O)CCC(=O)Nc2cc(C)ccn2)cc1	0.1	-1.1	6.9	8.0
O=S(=O)(Cc1ccc(Cl)cc1)Nc1ccc2c(c1)OCCO2	-0.1	0.0	40.7*	3.2
N#Cc1ccc(NC(=O)CSc2ncccn2)cc1	-0.1	-0.9	14.9	-10.0
COC(=O)C1=C(C)NC2=C(C(=O)CC(c3ccccc3)C2)C1c1cc(OC)ccc1OC (stereo unspecified)	0.1	1.9	33.0*	3.4
CCOc1cc(/C=N/Nc2nc3c(c(=O)n(C)c(=O)n3C)n2Cc2ccccc2)ccc1O	0.1	-1.0	43.7*	0.3
CN(C)c1ccc(C(O)c2nnc(-c3ccccc3)o2)cc1 (stereo unspecified)	0.0	-0.9	-2.7	4.1
CCN(CC)c1ccc(/C=N\Nc2cc(=O)n(C)c(=O)n2C)cc1	-0.1	0.0	55.0*	3.5
CC(=O)OC(=C(Cl)Cl)c1ccc(C(OC(C)=O)=C(Cl)Cl)cc1	0.3	3.9	41.7*	-0.6
CCOC(=O)c1c(NC(=O)CCSc2nnc3ccccn23)sc2c1CCCC2	0.2	1.4	0.0	9.6
CCc1ccccc1NS(=O)(=O)c1ccc2c(c1)OCCN2C	0.0	1.3	2.3	3.4
C/C(=N\NC(=O)c1nnn(-c2nonc2N)c1-c1ccccc1)c1ccccc1O	0.1	-0.7	43.8*	21.7
COCCNCCC1CCC(=O)N1Cc1ccc(C)cc1 (stereo unspecified)	0.3	-1.0	13.4	-2.4
O=C(Nc1ccc(O)c(C(=O)O)c1)c1cccc(C(=O)Nc2ccc(O)c(C(=O)O)c2)c1	0.0	-6.8	-1.1	1.4
O=C(N/N=C/c1cc(Cl)cc(Cl)c1O)c1ccncc1	-0.3	-0.6	32.3*	95.6*
COC(=O)C(Cc1c[nH]c2ccccc12)NC(=O)C(C)C (stereo unspecified)	0.0	1.0	2.7	24.0
Cc1ccc(-n2nc3c(c2NC(=O)c2cc([N+](=O)[O-])ccc2Cl)CS(=O)(=O)C3)c(C)c1	-0.2	-0.7	70.3*	6.2
Cc1nc(NC(=O)CSc2ncccc2-c2nc3ccccc3[nH]2)sc1C	0.2	1.1	73.0*	-13.3
c1cncc(CNc2nc(NCc3nc4ccccc4[nH]3)c3ncn(-c4ccsc4)c3n2)c1	-0.1	1.1	86.1*	-8.0
CC1CCCN(c2cc(NCCO)c3c4c(onc24)-c2ccccc2C3=O)C1 (stereo unspecified)	-0.5	-1.5	33.7*	25.7
COc1ccc(NC(=O)CCc2c(C)nc3cc(-c4ccccc4OC)nn3c2C)cc1	-0.1	-0.1	-27.1	-6.6
O=C(NCc1ccccc1)C(c1ccccc1)N(Cc1cccnc1)C(=O)c1csnn1 (stereo unspecified)	6.9*	0.9	-3.9	21.4
O=C(CCCOc1ccc(Cl)cc1)Nc1ccc2c(c1)OCCO2	0.1	0.3	-10.0	-1.5
O=C(NCc1cccnc1)c1ccc2nc(N3CCN(Cc4ccc5c(c4)OCO5)CC3)sc2c1	-0.2	-0.9	-12.5	-12.8
COc1cccc(CSc2nncn3c2cc2oc(C)cc23)c1	24.5*	-0.7	-5.1	6.2
CC(=O)c1ccc(NC(=O)c2scc3c2CCCC3)cc1	0.2	-0.2	72.4*	3.5
COc1ccc(C(=O)Nc2ncc(Cc3ccc(F)cc3)s2)cc1OC	1.0	0.2	54.8*	10.0
CCS(=O)(=O)N1CCN(Cc2ccccc2Br)CC1	-0.1	-1.5	6.6	46.9
